Screening results as filed in PubChem.
Only some compounds are listed: those with a hit (about 0.92% of all), similar ones and a draw of the others.
RPL19A TOR yeast = modulators of TOR pathway RPL19A-GFP in S. cerevisiae; AID 2025; percent response vs DMSO, % at 10 µM; 0.3% of 330,000 active; S. cerevisiae RPL19A-GFP strain, flow cytometry, 3 h; stronger effect = lower value;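 active = percent response vs DMSO below 50%; inconclusive = fewer than 70 events counted for the yeast strain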;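 note: median channel GFP fluorescence of the barcoded RPL19A-GFP strain; lower means less RPL19A-GFP as with rapamycin TOR inhibition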
AGP1 TOR yeast = yeast TOR pathway AGP1-GFP modulation; 0.02% of 320,000 active; GFP response vs DMSO, % at 10 µM; S. cerevisiae AGP1-GFP multiplex flow cytometry, 3 h; GFP as percent of DMSO wells; AID 2066;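 active = GFP response relative to DMSO above a set limit, near screen average plus 3 SD, cut at about 150% in these data; inconclusive = fewer than 70 cells counted for the yeast strain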;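 note: median GFP channel fluorescence of the gated AGP1 strain per well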
LAP4-GFP MLPCN = alters LAP4-GFP fluorescence in TOR pathway yeast screen; GFP response vs DMSO, % at 10 µM; S. cerevisiae LAP4-GFP multiplex, flow cytometry GFP, 3 h; median GFP as percent of DMSO wells; 0.34% of 320,000 active;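 active = GFP response vs DMSO above a set limit, about the screen mean plus 3 SD, cut at about 150% in these data; inconclusive = under 70 cell events counted for the yeast strain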
CIT2 TOR yeast = alters CIT2-GFP fluorescence in TOR pathway yeast screen; S. cerevisiae CIT2-GFP strain, flow cytometry, 3 h; 100 means same as DMSO wells; GFP response vs DMSO, % at 10 µM; 0.065% of 320,000 active;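 active = GFP response relative to DMSO above a set limit, near the screen mean plus 3 SD, cut at about 150% in these data; inconclusive = Fewer than 70 cells measured for a yeast strain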;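 note: ratio of well median GFP fluorescence to mean of DMSO wells on the plate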
MEP2 TOR yeast = modulators of TOR pathway MEP2-GFP in S. cerevisiae; 0.51% of 330,000 active; GFP response vs DMSO, % at 10 µM; S. cerevisiae MEP2-GFP strain, flow cytometry GFP, 3 h; 100% = DMSO control level;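 active = GFP response versus DMSO above a set limit, roughly screen mean plus 3 SD, cut at about 180% in these data; inconclusive = fewer than 70 cells counted for a yeast strain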;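 note: median GFP fluorescence of the barcode-gated MEP2-GFP cells per well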
LAP4-GFP pick2 = second confirmation of modulators of TOR reporter LAP4-GFP in yeast; shares compounds with LAP4-GFP MLPCN; S. cerevisiae LAP4-GFP strain, flow cytometry GFP, 3 h; GFP response vs DMSO, % at 10 µM; 20% of 590 active; AID 2621;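 active = GFP signal as percent of the solvent control above about 150%, meaning raised reporter expression, limit read from the data; inconclusive = fewer than 70 cells counted in the well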
MEP2-GFP pick2 = second confirmation of modulators of TOR reporter MEP2-GFP in yeast. shares compounds with LAP4-GFP MLPCN. S. cerevisiae MEP2-GFP strain, flow cytometry GFP, 3 h. GFP response vs DMSO, % at 10 µM. 10% of 590 active;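 active = GFP signal above 150% of the solvent control wells, that is a rise of more than half; inconclusive = fewer than 70 yeast cells counted in the well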;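 note: median channel GFP fluorescence of all gated yeast cells per well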
RPL19A GFP CP2 = second confirmation of modulators of TOR reporter RPL19A-GFP in yeast; S. cerevisiae RPL19A-GFP strain, flow cytometry GFP, 3 h; stronger effect = lower value; 100% means same as DMSO wells; AID 2623; shares compounds with LAP4-GFP MLPCN; GFP response vs DMSO, % at 10 µM; 3% of 590 active;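 active = under 65% GFP response relative to DMSO; inconclusive = yeast strain with under 70 measured events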;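 note: median GFP channel fluorescence per well over the all cells gate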
CIT2 GFP CP2 = reconfirmed modulator of CIT2-GFP TOR reporter in yeast | shares compounds with LAP4-GFP MLPCN | GFP response vs DMSO, % at 10 µM | AID 2624 | S. cerevisiae CIT2-GFP strain, flow cytometry GFP, 3 h; DMSO control wells read 100% | 8% of 590 active;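 active = GFP response vs DMSO above about 150%, limit read from the data; inconclusive = fewer than 70 events counted for a yeast strain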;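 note: median green fluorescence per well over all gated yeast cells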
AGP1-GFP pick2 = reconfirmed modulator of AGP1-GFP TOR reporter in yeast; shares compounds with LAP4-GFP MLPCN; S. cerevisiae AGP1-GFP strain, flow cytometry GFP, 3 h; percent response vs DMSO, % at 10 µM; 590 tested, under 10 active;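 active = over 150 percent of DMSO response; inconclusive = yeast strain measured with under 70 events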;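 note: median GFP channel fluorescence over all cells without mother daughter split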
s288c autofluor = compound is autofluorescent in yeast s288c cells | shares compounds with LAP4-GFP MLPCN | S. cerevisiae s288c, 520 nm autofluorescence, flow cytometry, 3 h; stronger effect = higher value; zero means same as solvent-only cells | fluorescence change (kMESF span) at 33 µM | 610 tested, under 10 active;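 active = fluorescence span over the dose series, or activity score, above about 33, limit read from the data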
s288c autofl DR = yeast s288c autofluorescence artifact in dose response | shares compounds with LAP4-GFP MLPCN | fluorescence change (span) at 33 µM | 110 tested, under 10 active | AID 488829 | S. cerevisiae s288c parental, compound autofluorescence, flow cytometry, 3 h;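 active = fluorescence change span, or the activity score built from it, above 25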
TORC1 bypass = wildtype yeast growth loss with TORC1 bypass cells unaffected | shares compounds with LAP4-GFP MLPCN | S. cerevisiae BY4741 spot growth rating, 48-72 h; stronger effect = lower value | growth rating (0-3) at 30 µM | 120 tested, under 10 active;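 active = growth rating at most 1 for wild type yeast while the TORC1 bypass strain still grows fully, rated 3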
Hits are given with their value; . = inactive; ? = inconclusive; / = not tested or not shown.

SMILES | RPL19A TOR yeast | AGP1 TOR yeast | LAP4-GFP MLPCN | CIT2 TOR yeast | MEP2 TOR yeast | LAP4-GFP pick2 | MEP2-GFP pick2 | RPL19A GFP CP2 | CIT2 GFP CP2 | AGP1-GFP pick2 | s288c autofluor | others
Cc1ccc(NS(=O)(=O)c2cccc(C(=O)O)c2)cc1S(=O)(=O)N1CCOCC1 | . | . | . | . | . | / | / | / | / | / | /
N#C/C(=C/c1ccc(N2CCCCCC2)o1)c1ccc(Cl)cc1 | . | . | . | . | . | / | / | / | / | / | /
C#CCOCCOCCOCCNc1nc(N2CCN(C(=O)CCCCCCCCCCNC(=O)[C@H]([C@@H](C)CC)n3cc(CCCCCN)nn3)CC2)nc(N2CCN(C(=O)CCCCCCCCCCNC(=O)[C@@H]([C@H](C)O)n3cc(C)nn3)CC2)n1 | . | . | . | . | . | / | / | / | / | / | /
CC(=O)Oc1cccc(N2C(=O)c3cccc4c([N+](=O)[O-])ccc(c34)C2=O)c1 | . | . | 178 | . | 227 | 177 | 281 | . | 225 | . | .
CC(=O)c1ccc(N2CCN(C(=O)c3ccc(Br)cc3)CC2)c(F)c1 | . | . | 162 | . | . | / | / | / | / | / | . | s288c autofl DR=.;TORC1 bypass=.
COc1ccc([C@@]2(C(C)C)ON(c3ccccc3C(F)(F)F)C2=O)cc1 | . | . | . | . | . | . | . | . | . | . | .
O=C(/C=C/c1ccc(F)cc1)NC(=S)NNC(=O)c1cnccn1 | . | . | 261 | . | . | / | / | / | / | / | .
CCOC(=O)c1ccc(NC(=O)COC(=O)Cc2csc(-c3ccccc3)n2)cc1 | . | . | . | . | . | / | / | / | / | / | /
COc1cc(C(=O)COC(=O)c2ccco2)cc(OC)c1OC | . | . | 186 | . | . | . | . | . | . | . | /
COC(=O)CCCC1=CC2=CC(=O)C(C)(OC(=O)CCc3ccccc3)C(=O)C2=CO1 (configuration not stated) | . | . | 156 | . | . | . | . | . | . | . | .
CC(=O)Nc1ccc(S(=O)(=O)NCCc2cn3nc(C)c(C)nc3n2)cc1 | . | . | . | . | . | / | / | / | / | / | /
Cc1cc(NC(=O)CCS(=O)(=O)c2nc(-c3ccccc3)cc(C(F)(F)F)n2)no1 | . | . | . | . | . | / | / | / | / | / | /
CC(NC(=S)NCCN1CCOCC1)C12CC3CC(CC(C3)C1)C2 (configuration not stated) | . | . | . | . | . | / | / | / | / | / | /
O=c1/c(=C/c2cccc3ccccc23)sc2ncnn12 | . | . | 155.1 | . | . | / | / | / | / | / | . | s288c autofl DR=.;TORC1 bypass=.
COc1ccccc1N=Nc1ccc(O)c2ncccc12 | . | . | 249 | . | . | / | / | / | / | / | .
COc1cccc(N2CCN(c3ccc4nnc(CCC(=O)Nc5ccc(C)cn5)n4n3)CC2)c1 | . | . | . | . | . | . | . | . | . | . | /
CC1=NN(c2ccccc2)C(=O)/C1=C/c1cccc(C)c1 | . | . | . | . | . | / | / | / | / | / | /
COc1cccc2oc3cc(C#CC4(O)CCCCC4)ccc3c(=O)c12 | . | . | . | . | . | / | / | / | / | / | /
Cc1sc2ncnc(N/N=C/c3cccc(O)c3)c2c1C | . | . | . | . | . | / | / | / | / | / | /
O=C1c2ccccc2C(=O)N1OS(=O)(=O)c1ccccc1 | . | . | 223 | . | . | . | 160 | . | . | . | .
CN(C)C(=O)C(=O)c1cccn1-c1cccc(Cl)c1C#N | . | . | . | . | . | / | / | / | / | / | /
COc1ccc(S(=O)(=O)N2CCOCC2)cc1NC(=O)CSc1ccc(F)cc1 | . | . | . | . | . | / | / | / | / | / | /
COc1cccc2oc3ccc(C#Cc4ccccn4)cc3c(=O)c12 | . | . | 152 | . | . | . | . | . | . | . | /
CC(C)N(Cc1nnc(-c2ccc(Cl)cc2)o1)C(=O)c1cc2ccccc2o1 | . | . | . | . | . | / | / | / | / | / | /
CCOC(=O)C1=C(COC(=O)CNC(=O)c2ccc(C)cc2)NC(=O)NC1C (configuration not stated) | . | . | . | . | . | . | . | . | . | . | /
SMILES | RPL19A TOR yeast | AGP1 TOR yeast | LAP4-GFP MLPCN | CIT2 TOR yeast | MEP2 TOR yeast | LAP4-GFP pick2 | MEP2-GFP pick2 | RPL19A GFP CP2 | CIT2 GFP CP2 | AGP1-GFP pick2 | s288c autofluor | others
COc1ccc(S(=O)(=O)NCCc2cn3nc(C)c(C)nc3n2)cc1F | . | . | . | . | . | . | . | . | . | . | /
O=S(=O)(c1ccc(F)cc1)c1snnc1-c1ccccc1 | . | . | . | / | . | . | . | . | . | . | /
C#CCOCCOCCOCCNc1nc(N2CCN(C(=O)CCCCCCCCCCNC(=O)[C@H](CCCCN)n3cc(CCCC(=O)O)nn3)CC2)nc(N2CCN(C(=O)CCCCCCCCCCNC(=O)[C@H](CCCN=C(N)N)n3cc(C[C@@H](C)CC)nn3)CC2)n1 | . | . | 178 | . | . | . | 165 | . | . | . | .
O=C(COc1ccccc1)NNC(=S)NC(=O)c1ccc(Cl)cc1Cl | . | . | 219 | . | . | 260 | 185 | . | . | . | .
COCCN1C(=O)C(=O)/C(=C(/O)c2ccc(S(=O)(=O)N3CCOCC3)cc2)C1c1cccc(OC)c1 (configuration not stated) | . | . | . | . | . | / | / | / | / | / | /
COc1cc(CNC(=O)CCCCCCC(C)C)ccc1O | . | . | 158.0 | . | . | 160.3 | 211.3 | . | 187.7 | . | .
CCCCCCSc1ccc(-c2nc3ccccn3c2NCCCC)cc1 | . | . | 161 | . | . | . | . | . | . | . | /
C#CCOCCOCCOCCNc1nc(N2CCN(C(=O)CCCCCCCCCCNC(=O)[C@H](CCCCN)n3cc(CCO)nn3)CC2)nc(N2CCN(C(=O)CCCCCCCCCCNC(=O)[C@H](CCCN=C(N)N)n3cc(C[C@@H](C)CC)nn3)CC2)n1 | . | . | 201 | . | . | . | 175 | . | . | . | .
CCc1sc(C(=O)N2CCc3cc(OC)c(OC)cc3C2CC(=O)O)cc1C (configuration not stated) | . | . | . | . | . | / | / | / | / | / | /
Cc1cc(-c2cc(C(=O)Nc3ccccc3)on2)nc(NC2CCCC2)n1 | . | . | . | . | . | . | . | . | . | . | /
COc1ccc(CCNC(=O)CN(c2ccccc2OC)S(=O)(=O)c2ccc(C)cc2)cc1 | . | . | . | . | . | / | / | / | / | / | /
COc1ccc(C2CC(=O)Nc3n[nH]c(-c4ccccc4)c32)cc1OC (configuration not stated) | . | . | . | . | . | / | / | / | / | / | /
Nc1cc(Nc2cccc(F)c2)nc(NCc2ccccc2)n1 | / | / | / | / | / | / | / | / | / | / | / | s288c autofl DR=.;TORC1 bypass=.
CC(Oc1ccccc1)C(=O)Nc1nc(-c2ccncc2)cs1 (configuration not stated) | . | . | . | . | . | / | / | / | / | / | /
COc1ccc(-c2n[nH]c(C)c2-c2ccc(Cl)cc2)c(O)c1 | . | . | . | . | . | . | . | . | . | . | /
O=C(/C=C/c1ccc(F)cc1)NC(=S)Nc1ccccc1 | . | . | . | . | . | / | / | / | / | / | /
